PubChem BioAssay AID1159580 (chemical genetic matrix, 2015)
Among all 5,500 compounds or so, about 2,000 (36%) were called active. Another 18% or so got no clear call; they are omitted. Rule as the data show it: active = normalized growth mostly below about 0.91 (no sharp cut-off); inconclusive = no clear call, values can overlap the other calls; inactive = mostly above about 0.92. The list shows a part of the results.

Assay: chemical genetic growth profiling, strain panel (AID 1159580);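 also: tested at 20 µM; growth read once vehicle control cultures reached saturation at 30 °C; 1 = growth at the plate median or of vehicle wells; lower values mean less growth of the strain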
Settings: S. cerevisiae deletion strains, growth OD

Measured: normalized growth

O=C(O)CN(CC(=O)O)Cc1cc2c(-c3ccccc3C(=O)O)c3cc(CN(CC(=O)O)CC(=O)O)c(=O)cc-3oc2cc1O
inactive: locus YAL013W, strain DEP1, stronger effect = lower value 1 | locus YAL021C, strain ccr4, stronger effect = lower value 0.934 | locus YAL030W, strain snc1, stronger effect = lower value 0.962 | locus YBL061C, strain skt5, stronger effect = lower value 0.965 | locus YBR009C, strain hhf1, stronger effect = lower value 0.931 | locus YBR021W, strain FUR4, stronger effect = lower value 0.981 | locus YBR023C, strain chs3, stronger effect = lower value 0.981 | locus YBR171W, strain sec66, stronger effect = lower value 0.965 | locus YBR229C, strain ROT2, stronger effect = lower value 1.01 | locus YBR231C, strain swc5, stronger effect = lower value 0.943 | locus YBR279W, strain paf1, stronger effect = lower value 0.967 | locus YCL011C, strain gbp2, stronger effect = lower value 0.962 | locus YCL016C, strain dcc1, stronger effect = lower value 0.976 | locus YCL029C, strain bik1, stronger effect = lower value 1.02 | locus YCL061C, strain MRC1, stronger effect = lower value 0.937 | locus YCL069W, strain vba3, stronger effect = lower value 0.975 | locus YCR088W, strain abp1, stronger effect = lower value 0.995 | locus YDL005C, strain med2, stronger effect = lower value 0.982 | locus YDL035C, strain GPR1, stronger effect = lower value 0.997 | locus YDL040C, strain nat1, stronger effect = lower value 0.964 | locus YDL074C, strain BRE1, stronger effect = lower value 0.991 | locus YDL101C, strain DUN1, stronger effect = lower value 1.01 | locus YDL134C, strain PPH21, stronger effect = lower value 1.01 | locus YDL185W, strain tfp1, stronger effect = lower value 0.986 | locus YDL192W, strain arf1, stronger effect = lower value 1.02 | locus YDR001C, strain nth1, stronger effect = lower value 0.965 | locus YDR069C, strain doa4, stronger effect = lower value 0.951 | locus YDR101C, strain arx1, stronger effect = lower value 1.01 | locus YDR150W, strain NUM1, stronger effect = lower value 1.02 | locus YDR159W, strain sac3, stronger effect = lower value 0.96 | locus YDR162C, strain NBP2, stronger effect = lower value 0.984 | locus YDR195W, strain ref2 1.04 | locus YDR297W, strain sur2, stronger effect = lower value 0.951 | locus YDR318W, strain mcm21, stronger effect = lower value 1.02 | locus YDR334W, strain swr1, stronger effect = lower value 0.955 | locus YDR335W, strain msn5, stronger effect = lower value 0.932 | locus YDR388W, stronger effect = lower value 1.02 | locus YDR392W, strain spt3, stronger effect = lower value 0.914 | locus YDR502C, strain sam2, stronger effect = lower value 1.02 | locus YEL003W, strain gim4, stronger effect = lower value 0.948 | locus YEL037C, strain rad23, stronger effect = lower value 0.971 | locus YEL061C, strain CIN8 (second series), stronger effect = lower value 0.963 | locus YEL061C, strain CIN8, stronger effect = lower value 1 | locus YER016W, strain bim1, stronger effect = lower value 0.986 | locus YER110C, stronger effect = lower value 1.03 | locus YER111C, strain swi4, stronger effect = lower value 0.934 | locus YER155C, strain BEM2 (second series), stronger effect = lower value 1 | locus YER155C, strain BEM2, stronger effect = lower value 1 | locus YER167W, strain BCK2, stronger effect = lower value 1.02 | locus YFR010W, strain ubp6, stronger effect = lower value 0.992 | locus YGL078C, strain dbp3, stronger effect = lower value 1.02 | locus YGL086W, strain mad1, stronger effect = lower value 1.01 | locus YGL167C, strain pmr1, stronger effect = lower value 0.967 | locus YGL173C, strain kem1, stronger effect = lower value 0.939 | locus YGL227W, strain vid30, stronger effect = lower value 0.977 | locus YGL240W, strain doc1, stronger effect = lower value 0.977 | locus YGL248W, strain PDE1, stronger effect = lower value 1.01 | locus YGL253W, strain hxk2, stronger effect = lower value 0.934 | locus YGR078C, strain PAC10, stronger effect = lower value 0.997 | locus YGR135W, strain pre9, stronger effect = lower value 1 | locus YGR229C, strain SMI1, stronger effect = lower value 0.976 | locus YGR252W, strain gcn5, stronger effect = lower value 1.05 | locus YHR013C, strain ard1, stronger effect = lower value 0.963 | locus YHR030C, strain SLT2, stronger effect = lower value 1 | locus YHR079C, strain IRE1 (second series), stronger effect = lower value 1.02 | locus YHR094C, strain hxt1, stronger effect = lower value 1.01 | locus YHR129C, strain ARP1, stronger effect = lower value 0.997 | locus YHR142W, strain chs7, stronger effect = lower value 0.945 | locus YHR200W, strain rpn10, stronger effect = lower value 1.02 | locus YIL066C, strain RNR3, stronger effect = lower value 0.992 | locus YIL073C, strain SPO22, stronger effect = lower value 1.08 | locus YIL125W, strain kgd1, stronger effect = lower value 1.01 | locus YIR030C, strain dcg1, stronger effect = lower value 1.02 | locus YJL092W, strain hpr5, stronger effect = lower value 0.977 | locus YJL095W, strain BCK1 (second series), stronger effect = lower value 0.961 | locus YJL095W, strain BCK1, stronger effect = lower value 0.976 | locus YJL115W, strain asf1, stronger effect = lower value 0.947 | locus YJL129C, strain trk1, stronger effect = lower value 0.911 | locus YJL134W, strain LCB3, stronger effect = lower value 1.01 | locus YJL154C, strain vps35, stronger effect = lower value 0.984 | locus YJL164C, strain tpk1, stronger effect = lower value 0.929 | locus YJL166W, strain qcr8, stronger effect = lower value 0.969 | locus YJL168C, strain set2, stronger effect = lower value 1.01 | locus YJL187C, strain SWE1 (second series), stronger effect = lower value 0.992 | locus YJL187C, strain SWE1, stronger effect = lower value 0.963
active: locus YAL026C, strain drs2, stronger effect = lower value 0.904 | locus YDR137W, strain rgp1, stronger effect = lower value 0.829 | locus YER015W, strain faa2, stronger effect = lower value 0.897 | locus YHR027C, strain rpn1, stronger effect = lower value 0.874
